In PubChem BioAssay AID493199 (National Center for Advancing Translational Sciences (NCATS), 2011):
The other results are listed elsewhere or left out. Inconclusive results are not listed. Activity calls are given as the source filed them. Calls follow the shape of the dose curve; as a rule, active = well fitted inhibition curve with a large enough effect; inconclusive = small, poorly fitted or top-dose-only effect, or effect the other way; inactive = no such curve, though single readings can be large or run the other way.

Each molecule was assayed against Muscleblind-like protein 1 (Homo sapiens) (UniProt Q9NR56) (assay: qHTS Assay for Inhibitors of MBNL1-poly(CUG) RNA binding: Initial hit validation from the primary screen). Conditions: TR-FRET MBNL1-His / biotin-(CUG)12 binding, 60 min.
Muscleblind-like protein 1 (Homo sapiens), sequence (Q9NR56 whole entry, looked up): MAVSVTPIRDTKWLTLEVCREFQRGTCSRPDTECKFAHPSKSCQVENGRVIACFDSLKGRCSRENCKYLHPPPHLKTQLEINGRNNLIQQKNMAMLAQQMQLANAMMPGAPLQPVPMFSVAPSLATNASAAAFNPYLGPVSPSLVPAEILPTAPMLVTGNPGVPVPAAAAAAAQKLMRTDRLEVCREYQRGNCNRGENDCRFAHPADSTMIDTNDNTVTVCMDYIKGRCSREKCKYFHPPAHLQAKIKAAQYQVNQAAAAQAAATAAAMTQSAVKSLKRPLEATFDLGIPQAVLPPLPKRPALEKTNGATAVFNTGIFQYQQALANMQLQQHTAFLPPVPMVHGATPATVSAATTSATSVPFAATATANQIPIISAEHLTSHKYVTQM
Excerpt: NIH Chemical Genomics Center [NCGC] NIH Molecular Libraries Probe Production Centers Network [MLPCN] MLPCN Grant: R03 MH087421-01 Assay Submitter (PI): Charles Thornton NCGC Assay Overview: Expanded CTG repeats in the 3' untranslated region of the DM protein kinase (DMPK) gene causes type I myotonic dystrophy (DM1). DM1 is a multi-systemic disease with a prevalence of 1/7000. Clinical features include myotonia, progressive muscle weakness and wasting, cardiac arrhythmia, insulin resistance, hypersomnolence, cataracts, and other symptoms. The pathogenic effect of expanded CTG repeats stems from deleterious effects of the mutant transcript. CUGexp mRNA accumulates in nuclear foci and sequesters proteins of the muscleblind family, of which MBNL1 is the most common family member in skeletal muscles. The binding interaction between MBNL1 and CUGexp tracts leads to deregulation of alternative splicing and is therefore a key molecular step in the pathogenesis of DM1. To target this binding interaction, we optimized a protein-RNA binding assay in 1536-well format for identification of small molecule inhibitors of biotinylated (CUG)12 and his-tagged MBNL1 binding. Protein-RNA complex of MBNL1-His and Biotin-(CUG)12 captures the detection reagents terbium-labeled anti-His antibody and streptavidin conjugated XL665. This brings the terbium label within close proximity to XL665 to allow time-resolved fluorescence resonance energy transfer (TR-FRET). Inhibitors of MBNL1-(CUG)12 binding will disrupt TR-FRET. This deposition presents the initial confirmation of hits from the primary screen in the same assay.
NCGC Assay Protocol Summary: This is a TR-FRET binding assay with MBNL1-His and Biotin-(CUG)12 RNA. The assay uses a ratiometric measurement. […] (3) Add 1 ul of terbium labeled anti-His antibody (0.055 ng/ul final concentration) (4) Add 1 ul of streptavidin-XL665 (5 nM final concentration) (5) Incubate 60 min at room temperature (6) Detect the assay plate in a EnVision plate reader (PerkinElmer) with Ex=340 nm, Em1=665 nm and Em2=545 nm. […]

Potency, active:
COc1cccc(NC(=O)Cn2cnc3sc(C)c(S(=O)(=O)N4CCN(C)CC4)c3c2=O)c1 16.3 µM
CCOC(=O)c1c(C)[nH]c2c1-c1ccccc1C(=O)C2=O 3.26 µM
COc1ccc(Cc2n[nH]c(=S)n2NC(=O)Nc2ccc(C)cc2)cc1 20.6 µM
